# From PubChem
# This is a sample that favours compounds with a hit; in the whole collection about 7.5% have one here.
# NPC1 prom act = NPC1 promoter activation | Potency, µM (top dose mostly 9.22 µM), for the others: top-dose activation, hits mostly activators | 320,000 compounds, 2.4% hits | Huh7 NPC1 promoter luciferase reporter, 24 h; further: % of control where 0% means no effect; nearly all actives have a fitted effect of over 60% in size
#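 Stably transfected Huh7 (NPC1 promoter→luciferase), 1500 cells/well in Opti-MEM + 10% FBS, 2 h settle, then compound 24 h at 37 °C. Luminescence after 10 min with Amplite reagent.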
# Luc counter = blocks Kinase-Glo luciferase, a counter-screen artifact. Kinase-Glo luciferase, ATP luminescence, 8 min. Potency, µM (titrated, usually from 38.3 µM), without a hit: top-dose activity change, negative = inhibition, hits mostly inhibitors. 200,000 compounds, 0.28% hits; further: on the % scale 0 is the no-effect control and ±100 the full control effect; nearly all actives have a fitted effect of over 60% in size
#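 Kinase-Glo luciferase light output from ATP and luciferin was measured with 10 uM ATP, within the enzyme's linear range. Buffer: 50 mM imidazole pH 7.2, 50 mM KCl, 7 mM MgCl2, 0.01% Tween 20, 0.05% BSA; luminescence read after 8 min at ambient temperature.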
# FLuc counter = firefly luciferase modulation, counter-screen for miR-21 project | P08659 | purified FLuc, Km substrates, luminescence inhibition | Potency, µM (titrated, usually from 57.5 µM), for the others: at the highest dose activity change, negative = inhibition, actives largely listed as inhibitors | 360,000 compounds, 6.9% hits | AID 588342;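 further: plate controls were vehicle for no effect and reference inhibitor for full effect; nearly all actives have a fitted effect of over 55% in size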
# Target sequence (P08659 whole entry, looked up): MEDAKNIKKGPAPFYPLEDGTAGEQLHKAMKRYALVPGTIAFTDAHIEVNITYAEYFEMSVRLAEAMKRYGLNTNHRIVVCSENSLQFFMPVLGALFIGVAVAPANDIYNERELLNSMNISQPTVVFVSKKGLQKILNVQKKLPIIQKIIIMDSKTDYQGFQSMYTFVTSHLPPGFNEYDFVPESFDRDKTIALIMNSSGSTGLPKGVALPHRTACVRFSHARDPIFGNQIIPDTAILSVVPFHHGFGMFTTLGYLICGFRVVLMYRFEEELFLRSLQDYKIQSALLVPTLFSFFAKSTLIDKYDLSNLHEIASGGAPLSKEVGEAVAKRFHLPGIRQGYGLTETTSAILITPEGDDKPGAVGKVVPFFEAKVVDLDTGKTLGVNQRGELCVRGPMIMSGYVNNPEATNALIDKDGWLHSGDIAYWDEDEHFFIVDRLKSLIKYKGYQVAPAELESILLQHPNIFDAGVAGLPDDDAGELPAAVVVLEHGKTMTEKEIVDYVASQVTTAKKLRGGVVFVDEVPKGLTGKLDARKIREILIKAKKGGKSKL
#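 Purified P. pyralis luciferase, 10 nM final, with Km-level 10 uM D-luciferin and 10 uM ATP in 50 mM Tris acetate pH 7.5, 10 mM Mg acetate, 0.01% Tween-20, 0.05% BSA; 6-point qHTS titration about 60 µM downward; luminescence read.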
# ELG1 genotox = genotoxicity induction in ELG1-luciferase HEK293T cells. 330,000 compounds, 1.3% hits. Potency, µM (highest dose often 46 µM), for inactives: top-dose activity change, positive = activation, actives largely listed as activators. HEK293T ELG1-luciferase reporter, luminescence, 16 h; further: % of control where 0% means no effect; nearly all actives have a fitted effect of over 60% in size
#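 Genotoxic stress is detected as increased luminescence from luciferase-tagged ELG1 in HEK293T cells, measured with ONE-Glo after a 16 hr treatment at 37 °C.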
# Rab9 prom act = activates the Rab9 promoter; Huh7 Rab9 promoter-luciferase reporter, luminescence, 24 h; Potency, µM (series often up to 9.22 µM), for inactives: top-dose activation, negative = inhibition, most hits filed as activators; 320,000 compounds, 2.8% hits; AID 485297; further: % of control where 0% means no effect; nearly all actives have a fitted effect of over 60% in size
#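 Promoter activation is measured as luciferase luminescence in Huh7 cells stably transfected with a Rab9 promoter–luciferase construct, following 24 h compound exposure at 37 °C and 10 min reagent incubation at ambient temperature.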
# SMN2 splice up = SMN2 splice variant enhancement; HEK293 SMN2-luciferase splicing reporter, luminescence, 30-36 h; Potency, µM (titrated, usually from 46.1 µM), inactives show top-dose activity change, positive = activation, hits mostly activators; 210,000 compounds, 2.8% hits; AID 1458; further: % of control where 0% means no effect; nearly all actives have a fitted effect of over 55% in size
#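 qHTS luciferase splicing reporter: luminescence rises when SMN2 exon 7 is included in transfected HEK293 cells. Compound exposure lasted 30-36 h at 37C, with 4.5 mM final sodium butyrate as control, followed by a ONE-Glo read.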
# * = called active by the depositor; ? = inconclusive; / = no result given; [ ] = dose if it differs, or a comment. The call rests on the fitted dose curve; in most records, active means well fitted curve in the direction sought with a large enough effect; inconclusive means small, poorly fitted or top-dose-only effect, or another doubt; inactive means no such curve, though single readings can be large; an effect the other way counts as inactive or inconclusive. Potency means the concentration at half of the fitted maximal effect.
SMILES,NPC1 prom act,Luc counter,FLuc counter,ELG1 genotox,Rab9 prom act,SMN2 splice up
O=C(Nc1nnc(C(F)(F)F)s1)C1COc2ccccc2O1 (stereo not given),28%,16%,?,4%,27%,-28%
Cc1cn(C2CC(OC(=O)C(C)C)C(CO)O2)c(=O)[nH]c1=O (stereo not given),1%,/,3%,-1%,-4%,/
CCC(=O)Nc1ccc2c(c1)OCCO2,-5%,3%,-1%,1%,0%,-2%
CC(=O)c1cccc(NC(=O)COc2ccccc2)c1,12%,-1%,?,?,-6%,-6%
CC(C)SCCCCOc1ccc2ccccc2c1,?,-6%,17µM*,3%,?,22%
CCOc1ccc(C(=O)OCc2cc(=O)n3nc(C4CCCCC4)sc3n2)cc1,/,/,-16%,/,/,/
O=C(N/N=C/c1ccccc1F)c1cccc(NC(=O)c2ccccc2Cl)c1,19%,/,13µM*,7%,17%,/
Cc1cccn2c(=O)nc(SCC(=O)NCc3ccc4c(c3)OCO4)nc12,-1%,/,-8%,-2%,0%,/
CSc1ccc(CC(=O)N2CCC(n3nccc3NC(=O)C3CC3)CC2)cc1,3.2µM*,/,?,?,?,/
O=C(/C=C\N1CCOCC1)c1ccc(Br)cc1,?,/,15µM*,?,?,/
O=C(COC(=O)C1CCC1)c1c[nH]c2ccccc12,-1%,/,11µM*,1%,2%,/
CNc1cc([N+](=O)[O-])ccc1N/C=C/C(=O)c1ccc2c(c1)OCO2,22%,-1%,-5%,0%,10%,6%
O=[N+]([O-])c1cccnc1Oc1ccc(OCc2ccccc2)cc1,?,/,17µM*,?,?,/
Cc1ccc(S(=O)(=O)c2nnn3c2nc(NCc2ccccc2Cl)c2sccc23)cc1,/,/,-2%,/,/,/
COc1ccc(CCNC(=O)C2CC(c3ccc([N+](=O)[O-])cc3)=NO2)cc1 (stereo not given),25%,-1%,?,8%,22%,-13%
CCc1nnc(NC(=O)CSc2nc(-c3ccc(OC)cc3)ns2)s1,19%,1%,1.7µM*,?,?,?
CC1Cc2cc(S(=O)(=O)N(C)c3ccc(Br)cc3)ccc2N1C(=O)C1CC1 (stereo not given),/,/,1%,/,/,/
CC(=O)c1cccc(NC(=O)Nc2ccc3c(c2)N(C)C(=O)CS3)c1,1%,1%,15µM*,-31%,-10%,-19%
COC(=O)N/N=C/c1cc(C)n(-c2ccc(F)cc2)c1C,0%,-2%,24µM*,?,21%,28%
C=CCn1c(=S)[nH]c2scc(-c3cccs3)c2c1=O,-3%,3%,13µM*,-21%,1%,-79%
COc1ccc(NC(=O)c2cc3c(=O)n4ccccc4nc3n2C)cc1OC,-5%,0%,1%,-1%,12%,-21%
Cc1ccc(-c2ccc(C(=O)O)[nH]2)cc1,0%,-1%,19µM*,15%,0%,-7%
O=C(CN1C(=O)CCSc2ccc(S(=O)(=O)N3CCCC3)cc21)Nc1cccc(F)c1,/,/,6%,/,/,/
Cc1cc(C)c2sc(NC(=O)C3CC3)nc2c1,?,/,?,0%,?,/
Cc1ccc(CNC(=O)c2ccc3c(c2)CCN3S(=O)(=O)c2ccc(Br)cc2)cc1,/,/,-2%,/,/,-9%
CN(C)CCCNC(=O)c1cc2sc3ccccc3c2s1,5%,1%,-15%,?,16%,/
Cc1ccc(N2NC(=O)/C(=C\c3cc4c(cc3[N+](=O)[O-])OCO4)C2=O)cc1C,-1%,-1%,?,?,-7%,-23%
Cc1ccc(N=Cc2c(O)c3ccccc3n(C)c2=O)cc1,-2%,/,0.43µM*,3%,12%,/
